GC-A act – GC-A (human) enzyme activation. P16066. HEK293 GC-A cells, cGMP TR-FRET, EC30 ANP; 0% at EC30 ANP, 100% saturating ANP. activation, % at 10 µM. hit rate 0.14% among 370,000. AID 1671463; in the data active = activation above about 40%
NPR2 activator – GC-B (human) receptor activation; HEK293-GC-B cells, CNP EC30, cGMP TR-FRET; 0% at EC30 CNP, 100% saturating CNP; activation, % at 10 µM; hit rate 0.11% among 370,000;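 active = activation at 10 µM reaching about 35% in either raw or pattern-adjusted values, limit read from the data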
proKLK7 act – activates the human kallikrein-7 zymogen; P49862; purified proKLK7, EDANS-DABCYL substrate fluorescence; 100% is mature enzyme control, 0% vehicle; activation, % at 7 µM; hit rate 0.9% among 370,000;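 active = activation above the mean of all tested compounds plus 3 SD, computed per campaign excluding outliers beyond control limits, cut at about 13% in these data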
ADAM17 inh – ADAM17 inhibition, QFRET primary screen; AID 720648; hit rate 0.83% among 370,000; recombinant ADAM17, EDANS/DABCYL FRET peptide cleavage; inhibition, % at 6.95 µM;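 active = inhibition above the mean of compounds lying between control limits plus 3 SD, set per campaign, cut at about 8.5% in these data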
ADAM10 inh – inhibits human ADAM10; O14672; recombinant ADAM10, EDANS/DABCYL FRET peptide cleavage, 3 h; inhibition, % at 7 µM; hit rate 0.62% among 370,000;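 active = inhibition above a per-campaign cutoff equal to the mean of compounds falling between control-based bounds plus 3 SD, cut at about 20% in these data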
Target sequence (O14672 214-748 limits assumed): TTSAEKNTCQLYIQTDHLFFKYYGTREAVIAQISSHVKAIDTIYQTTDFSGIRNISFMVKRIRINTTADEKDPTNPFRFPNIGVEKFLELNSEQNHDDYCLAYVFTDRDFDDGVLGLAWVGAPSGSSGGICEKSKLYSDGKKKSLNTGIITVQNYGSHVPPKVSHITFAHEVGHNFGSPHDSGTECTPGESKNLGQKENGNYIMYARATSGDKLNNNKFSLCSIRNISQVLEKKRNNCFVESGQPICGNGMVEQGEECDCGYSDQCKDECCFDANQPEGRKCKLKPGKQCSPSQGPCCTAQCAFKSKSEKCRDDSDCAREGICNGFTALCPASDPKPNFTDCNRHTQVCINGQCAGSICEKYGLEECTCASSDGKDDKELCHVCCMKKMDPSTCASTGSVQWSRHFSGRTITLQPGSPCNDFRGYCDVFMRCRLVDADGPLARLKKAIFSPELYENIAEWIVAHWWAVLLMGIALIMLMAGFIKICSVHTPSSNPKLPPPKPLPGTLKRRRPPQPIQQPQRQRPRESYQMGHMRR
proKLK7 act conf – confirmation of human kallikrein-7 zymogen activators; shares compounds with proKLK7 act; hit rate 68% among 3,200; AID 686949; activation, % at 7 µM; purified proKLK7, EDANS-DABCYL substrate fluorescence; scaled: vehicle 0, mature enzyme 100;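 active = activation, as change over the incubation, above the mean of all tested compounds plus 3 SD, cut at about 13% in these data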
EDANS interfere – fluorescence interference counter-screen for KLK7 activators; shares compounds with proKLK7 act; EDANS-DABCYL substrate fluorescence interference, no enzyme, 4 h; solvent 0%, active enzyme control 100%; activation, % at 7 µM; hit rate 80% among 3,200; AID 686952;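 active = activation above the all-compound mean plus 3 SD, ignoring values outside control-based bounds, cut at about 4.8% in these data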;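 note: value is the 4 h activation minus the activation read at time zero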
A number is an active result; 0 = inactive; - = not tested or not shown. Sampled rows, rich in hits. Any-hit rate of the full collection: about 2.2%.

SMILES	GC-A act	NPR2 activator	proKLK7 act	ADAM17 inh	ADAM10 inh	proKLK7 act conf	EDANS interfere
COc1cc2c3nnc(-c4ccc(F)cc4)c-3cn(Cc3ccc(F)cc3)c2cc1OC	0	0	13	0	0	0	0
O=C(c1ccc(-c2nnc(Nc3cccc(Cl)c3)c3ccccc23)cc1)N1C[C@H]2C[C@H](C1)c1cccc(=O)n1C2	0	0	0	0	0	-	-
O=C(Nc1c(-c2ccccc2)nc2ncccn12)C1CC1	0	0	28	0	0	28	34
CSc1nnc(-c2cc3c(s2)-c2ccccc2CC3)o1	0	0	0	0	0	-	-
O=C(Nc1c(-c2ccc(F)cc2)nc2ncccn12)C1CC1	0	0	25	0	0	36	38
COc1ccc(NC(=O)Cn2nnc(-c3ccccc3NS(=O)(=O)c3ccc(OC)cc3)n2)cc1	0	0	0	0	0	-	-
CCc1cc(=O)oc2c3c(cc(OCC(=O)NCCC(=O)O)c12)OC(C)(C)CC3	0	0	33	0	0	76	82
O=C(COC(=O)c1cc(Cl)ccc1O)Nc1cc(C(F)(F)F)ccc1N1CCOCC1	0	0	16	0	0	23	22
COC(=O)C1CN(Cc2cn(CCC3OCCO3)nn2)CCS(=O)(=O)N1Cc1ccc(OC)cc1 (configuration not stated)	0	0	0	0	0	-	-
CCN1C=C(C(=O)OC)C(c2cccc(C)c2)C(C(=O)OC)=C1	0	0	40.2	0	0	0	0
O=C(O)CCC(=O)c1ccc2ccc3cccc4ccc1c2c34	0	0	26	0	0	62	65
COC(=O)C1=CN(CC2CCCO2)C=C(C(=O)OC)C1c1cccc(O)c1 (configuration not stated)	0	0	62.8	0	0	65.5	61.1
CC[C@@H](CCCc1ccc(F)cc1)CN(Cc1ccc(OC)cc1)S(=O)(=O)c1ccc(C)cc1	0	0	0	0	0	-	-
CC1(C)CC2CN(Cc3ccccc3)S(=O)(=O)N2C1 (configuration not stated)	0	0	-	0	0	-	-
COc1ccc(Cc2nnc(N/N=C/c3ccc(Br)cc3)[nH]c2=O)cc1OC	0	0	0	0	0	-	-
C[C@H]1[C@@H](OC(=O)NCc2ccc(Cl)c(Cl)c2)CC[C@@]23CCCN2C(=O)CCC[C@@H]13	0	0	-	0	0	-	-
COc1ccc(C2=NOC(Cn3nc(-c4ccccc4C)cc3C(=O)O)C2)cc1 (configuration not stated)	0	0	0	0	0	-	-
COC(=O)[C@]12C[C@H](CC(=O)N3CCN(C(=O)C4CC4)CC3)C(=O)N(Cc3ccco3)C1=C[C@H](C1CCCC1)O[C@@H]2C	0	0	0	0	0	-	-
CCc1cc2c(=O)c(-c3nc4ccccc4n3C)coc2c(CN2CCOCC2)c1O	0	0	0	0	0	-	-
COC(=O)[C@]12C[C@H](CC(=O)NCCCCc3ccccc3)C(=O)N(Cc3cccc4ccccc34)C1=C[C@H](C1CCCC1)O[C@@H]2C	0	0	0	0	0	-	-
COc1ccc(C2Nc3ccccc3C(=O)N2NS(=O)(=O)c2ccc(C)cc2)cc1 (configuration not stated)	0	0	16	0	0	0	5.6
COc1ccc(Oc2coc3c(CN4CCOCC4)c(O)ccc3c2=O)cc1	0	0	29	0	0	0	15
Cc1cc(=O)oc2cc(OC(=O)c3ccccc3)ccc12	0	0	117.2	0	0	519.0	376.8
c1cnc2nc(CSc3ncn[nH]3)cn2c1	0	0	48	0	0	0	11
C=CCNC(=O)Nc1ccc2c(c1)[C@]1(CC(=O)N(CC(C)C)C1c1ccccc1)C(=O)N2C (some centres not stated)	0	0	0	0	0	-	-
CCCc1cc(=O)oc2c3c(cc(OCC(=O)N4CCC[C@H]4C(=O)O)c12)OC(C)(C)CC3	0	0	40	0	0	48	69
COC(=O)C[C@H]1CC[C@H]2[C@H](COc3ccc(NS(=O)(=O)c4cccc(F)c4)cc3C(=O)N2C)O1	0	0	0	0	0	-	-
Nc1ncccc1OCc1cccc(C(F)(F)F)c1	0	0	0	0	0	-	-

Screening data: PubChem BioAssay, several laboratories
